Fam108B inh = blocks mouse Fam108B hydrolase in RBBP9 counter-screen. 300,000 tested, 0.33% active. inhibition, % at 9.51 µM. recombinant Fam108B, FP-Rh probe fluorescence polarization;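 active = inhibition above the screen mean inhibition plus 3 SD, computed separately per campaign, cut at about 18% in these data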;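 also: inhibitors lower polarization as less probe binds the enzyme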
PAD4 inh = PAD4 (human) enzyme inhibition. Q9UM07. inhibition, % at 6.36 µM. AID 485272. recombinant PAD4, RCA probe fluorescence polarization. 330,000 tested, 0.41% active;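 active = percent inhibition above a cutoff equal to the mean of all tested compounds plus 3 SD, cut at about 15% in these data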
GSTO1 inh = GSTO1 inhibition, counter-screen for RBBP9 inhibitors; recombinant GSTO1, activity-based probe fluorescence polarization; 300,000 tested, 1.1% active; inhibition, % at 5.96 µM; P78417;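 active = inhibition above the campaign mean inhibition plus 3 SD, cut at about 35% in these data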
Target sequence (P78417 whole entry, looked up): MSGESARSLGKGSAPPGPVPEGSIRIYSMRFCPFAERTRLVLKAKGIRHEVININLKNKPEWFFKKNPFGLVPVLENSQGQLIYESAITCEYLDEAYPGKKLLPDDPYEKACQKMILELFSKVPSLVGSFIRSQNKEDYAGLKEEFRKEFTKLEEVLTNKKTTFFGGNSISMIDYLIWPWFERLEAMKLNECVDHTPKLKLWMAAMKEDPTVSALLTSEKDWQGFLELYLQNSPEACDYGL
LYPLA2 inh = blocks human lysophospholipase 2, a PME1 counter-screen | inhibition, % at 5.9 µM | AID 2177 | O95372 | 320,000 tested, 0.38% active | recombinant LYPLA2, FP-Rh probe fluorescence polarization;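 active = inhibition above the screen-wide mean plus 3 SD, limit set per campaign, cut at about 26% in these data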
PME-1 inh = blocks human protein phosphatase methylesterase 1 | 320,000 tested, 0.53% active | recombinant PME-1, FP-Rh probe fluorescence polarization | inhibition, % at 5.9 µM | Q9Y570;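 active = inhibition above the campaign mean of all compounds plus 3 SD, cut at about 26% in these data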;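 also: competitive labeling of PME-1 active site by serine hydrolase directed probe; inhibitors block probe labeling so polarization falls and inhibition rises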
Target sequence (Q9Y570 whole entry, looked up): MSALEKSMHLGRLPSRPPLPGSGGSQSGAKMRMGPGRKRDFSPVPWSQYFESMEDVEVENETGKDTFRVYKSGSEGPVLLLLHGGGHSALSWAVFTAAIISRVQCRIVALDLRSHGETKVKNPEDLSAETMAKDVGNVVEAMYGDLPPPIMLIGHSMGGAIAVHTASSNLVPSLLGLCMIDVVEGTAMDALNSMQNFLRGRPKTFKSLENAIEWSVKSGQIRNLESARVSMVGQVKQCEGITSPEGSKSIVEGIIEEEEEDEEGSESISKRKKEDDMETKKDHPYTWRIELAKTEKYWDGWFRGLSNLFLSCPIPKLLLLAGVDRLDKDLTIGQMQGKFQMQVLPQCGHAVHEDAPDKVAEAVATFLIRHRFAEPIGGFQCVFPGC
LYPLA1 inh = LYPLA1 (human) inhibition in PME1 counter-screen; inhibition, % at 5.9 µM; O75608; recombinant LYPLA1, FP-Rh probe fluorescence polarization; AID 2174; 320,000 tested, 0.16% active;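 active = inhibition above the mean of all tested compounds plus 3 SD, set per campaign, cut at about 14% in these data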;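 also: inhibitors block serine hydrolase probe labeling of LYPLA1 so polarization falls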
GSTO1 confirm = confirmation of human GSTO1 inhibitors; shares compounds with GSTO1 inh; recombinant GSTO1, probe fluorescence polarization; inhibition, % at 5.96 µM; 2,400 tested, 54% active; AID 2176;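 active = inhibition above the primary screen's cutoff, its mean inhibition plus 3 SD, cut at about 35% in these data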;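 also: loss of polarization as inhibitors block binding of rhodamine sulfonate ester activity probe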
GSTO1 recomb ABPP = blocks recombinant human glutathione S-transferase omega 1. AID 463110. shares compounds with GSTO1 inh. inhibition, % at 1 µM. 130 tested, 30% active. recombinant GSTO1, gel ABPP SE-Rh probe fluorescence;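 active = inhibition of the enzyme GSTO1 above about 75%, limit read from the data; inactive = inhibition below that limit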
Each line names hits and unclear results; the compound was inactive in the other large screens (follow-up assays come after a bar, where shown). Shown are actives, neighbours in structure and some others; about 1.8% of the full set was active somewhere.

Cc1cc(OCCN2CCC(Cc3ccccc3)CC2)ccc1[N+](=O)[O-]	none
COc1ccc(-c2oc3ccccc3c2C(=O)Oc2ccccc2)cc1	none
COc1ccc(C)cc1S(=O)(=O)N1CCN(C(=O)c2ncoc2-c2ccccc2F)CC1	none
CCCCC[n+]1ccn(C2=C([O-])c3ccccc3C(=O)/C2=N\S(=O)(=O)c2ccc(Cl)cc2)c1	GSTO1 inh 66 | GSTO1 confirm inactive
O=C(O)CN1C(=O)/C(=C\c2cccc(OCc3ccccc3)c2)SC1=S	GSTO1 inh 40 | GSTO1 confirm inactive
Oc1c(Cl)cc(Cl)cc1C=Nc1cc(C(F)(F)F)ccc1N1CCc2ccccc2C1	none
CCc1n[nH]c(=S)n1/N=C/c1c(O)ccc2ccccc12	GSTO1 inh 38 | GSTO1 confirm inactive
CCOc1cc(C(=O)Nc2ccc(S(=O)(=O)NC3=NCCCCC3)cc2)cc(Br)c1OC	none
O=C(NCC1CCCO1)NC1(C(F)(F)F)Oc2ccccc2O1 (stereo not drawn)	GSTO1 inh 52 | GSTO1 confirm inactive
CN(C)CCNC(=O)c1c(CSc2ccccc2)noc1C(=O)NCc1ccccc1	none
O=C1NN(c2ccccc2)C(=O)/C1=C\c1coc2ccc(O)cc2c1=O	GSTO1 inh 50 | GSTO1 confirm 36
O=C(Nc1ccc2c(c1)OCO2)NC1(C(F)(F)F)Oc2ccccc2O1	GSTO1 inh 48 | GSTO1 confirm inactive
NC(=O)NC(=O)C(Nc1ccc(N2CCCCC2)cc1)c1ccccc1 (stereo not drawn)	none
COc1cc2c(cc1NC(=O)c1ccncc1)oc1ccccc12	none
CC1(OC(=O)C2CCCC2)C(=O)C=C2C=C(c3ccsc3)N(CCCCO)C=C2C1=O (stereo not drawn)	GSTO1 inh 44 | GSTO1 confirm inactive
O=[N+]([O-])c1ccc(COn2nnc3ccccc32)cc1	none
O=C(O)CCCN1C(=O)/C(=C\c2ccccc2OCc2ccccc2)SC1=S	GSTO1 inh 39 | GSTO1 confirm 48
CCCCCCCCN1[C@@H](CC(=O)O)c2cc(C(F)(F)F)ccc2S1(=O)=O	none
CSc1ccc(C(c2c(C)[nH][nH]c2=O)c2c(C)[nH][nH]c2=O)cc1	GSTO1 inh 39 | GSTO1 confirm inactive
O=C1C2C3C=CC(C2C(=O)N1c1ccc(O)cc1)C1C2C(=O)N(c4ccc(O)cc4)C(=O)C2C31 (stereo not drawn)	GSTO1 inh 42 | GSTO1 confirm inactive
CCOC(=O)N/N=C/c1cc(OC)c(O)c(OC)c1	none
CCNC(=S)Nc1nc2c(cc1C(=O)OCC)CCCC2	none
Cc1cc(O)c(N)c(C)c1Cl	GSTO1 inh 46 | GSTO1 confirm inactive
Cc1ccc2nc(N3CCC(C(=O)O)CC3)nc(-c3ccccc3)c2c1	GSTO1 inh 54 | GSTO1 confirm 58
CCOc1ccc(NC(=O)CN(C)C(=O)Cn2cnc3c2c(=O)n(C)c(=O)n3C)cc1OCC	none
COCc1cc(C)nc(SCC(=O)c2ccc(O)c(O)c2)c1C#N	GSTO1 inh 48 | GSTO1 confirm inactive
CC(=O)Nc1ccc(S(=O)(=O)N2CCN(C(=O)c3ncoc3-c3ccc(F)cc3)CC2)cc1	none
CC(C)NC(=O)CN1CCN(C(=O)CCl)CC1	GSTO1 inh 38 | GSTO1 confirm 58 | GSTO1 recomb ABPP inactive
CCCC[n+]1ccn(C2=C([O-])c3ccccc3C(=O)/C2=N\S(=O)(=O)c2ccc(Cl)cc2)c1	GSTO1 inh 75 | GSTO1 confirm 71
CCOc1ccc(C(=O)Oc2cc(C)[nH]c(=O)c2[N+](=O)[O-])cc1	GSTO1 inh 61 | GSTO1 confirm inactive
C=CC[C@@H](CC(=O)N[C@H](CO)Cc1ccccc1)C(=O)NC[C@H](OC(=O)[C@@H](CC=C)Cc1ccc(F)cc1)c1ccccc1	none (no result: Fam108B inh, GSTO1 inh, LYPLA2 inh, PME-1 inh, LYPLA1 inh)
CCOc1cc(CNc2ccc(N3CCCC3)cc2)cc(Cl)c1OC	GSTO1 inh 70 | GSTO1 confirm 70
COc1cc(OC)cc(C(=O)N2CC(=O)Nc3ccccc32)c1	none
CC(=O)c1cccc(N(C(=O)Cn2nnc3ccccc32)C(C(=O)NC2CCCCC2)c2cn(C)nc2C)c1 (stereo not drawn)	none
CC1=CC(C)(C)Nc2ccc(C)cc21	none
CCOc1ccc(/C(O)=C2/C(=O)C(=O)N(c3cc(C)on3)C2c2ccc(C(=O)OC)cc2)cc1 (stereo not drawn)	GSTO1 inh 44 | GSTO1 confirm inactive
CCC(NS(=O)(=O)c1ccc(OC)cc1)C(=O)NCCc1ccccc1 (stereo not drawn)	none
COc1ccc(-c2nnc(-c3ccc(N)cc3)o2)cc1	none
O=C1C(Cl)=C(NS(=O)(=O)c2ccc([N+](=O)[O-])cc2)C(=O)c2ccccc21	GSTO1 inh 100 | GSTO1 confirm 88
COC(CNC(=O)C1CCCN1C(=O)OCc1ccccc1)OC (stereo not drawn)	none
COc1ccc(Br)cc1-c1nc(CCl)cs1	GSTO1 inh 72 | GSTO1 confirm 97 | GSTO1 recomb ABPP inactive
COC1=C(c2ccccc2)C(=O)c2ccccc2C1=O	GSTO1 inh 44 | GSTO1 confirm 35
COc1ccc(-n2c(C)cc(/C=C3\C(=O)NN(c4ccccc4)C3=O)c2C)cc1	none
Nc1ccc2nn(-c3cccc4ccccc34)nc2c1	GSTO1 inh 61 | GSTO1 confirm inactive
Cc1ccc(SCC(=O)Nc2cc(S(=O)(=O)N3CCCCC3)ccc2C)cc1	none (no result: Fam108B inh, GSTO1 inh, LYPLA2 inh, PME-1 inh, LYPLA1 inh)
Cc1ccc(S(=O)(=O)/N=C2/C=C(C3C(=O)CC(C)(C)CC3=O)C(=O)c3ccccc32)cc1	GSTO1 inh 61 | GSTO1 confirm inactive
Cc1ccc(S(=O)(=O)/N=C(/c2ccccc2)N(C)C)c(C)c1	none
Oc1ccc(/C=N/N2CCCCC2)c(O)c1O	GSTO1 inh 46 | GSTO1 confirm inactive
O=[N+]([O-])c1cc(Br)cc(C=Nc2ccc3c(c2)OCO3)c1O	GSTO1 inh 43 | GSTO1 confirm 38
CC(C)(O)CC[C@@H](O)[C@](C)(O)[C@H]1CC[C@@]2(O)C3=CC(=O)[C@@H]4C[C@@H](O)[C@@H](O)C[C@]4(C)[C@H]3CC[C@]12C	GSTO1 inh 39 | GSTO1 confirm inactive
CCN(CC)c1ccc2c(O)cc(=O)oc2c1	GSTO1 inh 54 | GSTO1 confirm inactive
C(=N\Nc1nc2ccccc2s1)/c1ccccn1	none
O=C1CC(N(O)c2ccccc2)C(=O)N1c1cc(Cl)cc(Cl)c1 (stereo not drawn)	PAD4 inh 15, GSTO1 inh 68, PME-1 inh 34 | GSTO1 confirm inactive
COc1ccccc1CNc1ccc(N2CCCCC2)cc1	GSTO1 inh 51 | GSTO1 confirm inactive
[O-][N+]1=c2ccc(Nc3ccccc3)cc2=NC12CCCCC2	GSTO1 inh 58 | GSTO1 confirm 35

Screening results deposited in PubChem by The Scripps Research Institute Molecular Screening Center.
